# Reference: PubChem BioAssay (EPA / NIEHS)
# Some compounds were tested as several samples or in several runs, with calls that do not always agree. Activity calls are given as the source filed them. Rule for the calls: active = hit-call score of the fitted dose curve at least 0.9, where 1 is the maximum; inactive = score below 0.9.
# Assays:
# [1] = ATG_M_61_CIS: Attagene CIS-FACTORIAL HepG2 Assay for M61 Transcription Factor (Internal Marker) (AID 2282937); conditions: HepG2 Attagene CIS-FACTORIAL M61 internal marker reporter; actives raise or lower the signal
# Procedure, shortened: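 Using transiently transfected HepG2 liver cells, reporter transcript levels were assessed 24 h post-dosing by RT-PCR and capillary electrophoresis. Changes in either direction were fitted relative to DMSO controls.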
# [2] = ATG_EGR_CIS: Attagene CIS-FACTORIAL HepG2 Assay for human Early Growth Response 1 (EGR1) (AID 2282938); conditions: HepG2 Attagene CIS-FACTORIAL EGR reporter mRNA; actives raise or lower the signal
# Procedure, shortened: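 Fluorescent capillary-electrophoresis signal of reporter cDNA fragments serves as read-out. HepG2 cells bear transiently transfected cis-promoter reporter units and are exposed 24 h; gain- or loss-of-signal is fitted against DMSO.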
# [3] = ATG_M_19_CIS: Attagene CIS-FACTORIAL HepG2 Assay for M19 Transcription Factor (Internal Marker) (AID 2282939); conditions: HepG2 Attagene CIS-FACTORIAL M19 internal marker reporter; actives raise or lower the signal
# Procedure, shortened: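 Background-control endpoint from a multiplexed HepG2 reporter panel. Cells carrying cis-regulated reporter constructs are treated 24 h, then reporter transcripts are amplified, fluorescently labelled and sized by capillary electrophoresis. DMSO defines baseline.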
# [4] = ATG_ERE_CIS: Attagene CIS-FACTORIAL HepG2 Assay for Estrogen Response Element (ERE) (AID 2282940); conditions: HepG2 ERE cis-reporter, Attagene RNA transcript; actives raise or lower the signal
# Procedure, shortened: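 Cells used were human hepatoma HepG2, transfected with multiple reporter transcription units under cis-regulatory promoters. Reporter mRNA, read 24 h post-dosing via fluorescent RT-PCR products on capillary electrophoresis, was fitted bidirectionally relative to DMSO.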
# [5] = molecular target: Hepatocyte nuclear factor 3-beta (Homo sapiens) (UniProt Q9Y261); assay: ATG_FoxA2_CIS: Attagene CIS-FACTORIAL HepG2 Assay for human Forkhead box A2 (FOXA2) (AID 2282942); conditions: HepG2 cis-reporter transcription factor activity, 24 h; actives raise or lower the signal
# Procedure, shortened: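 Fluorescence signal of reporter cDNA fragments, separated by capillary electrophoresis, reflects endogenous transcription factor activity in transfected HepG2 after 24 h. Both increases and decreases fitted against DMSO.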
# [6] = ATG_GATA_CIS: Attagene CIS-FACTORIAL HepG2 Assay for human GATA Binding Protein (AID 2282944); conditions: HepG2 GATA cis-element reporter, Attagene multiplex mRNA; actives raise or lower the signal
# Procedure, shortened: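 Endogenous transcription factor activity was captured through cis-promoter-driven reporters in transfected HepG2 cells. After 24 h exposure, reporter transcripts were quantified by RT-PCR with fluorescent capillary electrophoresis, and responses fitted both directions against DMSO.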
# [7] = molecular target: Bile acid receptor (Homo sapiens) (UniProt Q96RI1); assay: ATG_IR1_CIS: Attagene CIS-FACTORIAL HepG2 Assay for human Nuclear Receptor Subfamily 1 Group H Member 4 (NR1H4), IR1 submotif (AID 2282946); conditions: IR1 reporter transcription, actives raise or lower the signal
# Procedure, shortened: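 Readout: reporter transcript levels by RT-PCR with fluorescent capillary electrophoresis, from HepG2 cells transiently transfected with multiplexed cis-regulated reporters and dosed 24 h. Gain- or loss-of-signal fitted versus DMSO negative control.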
# [8] = ATG_ISRE_CIS: Attagene CIS-FACTORIAL HepG2 Assay for human Interferon Regulatory Factor 1 (IRF1) binding to an Interferon-Stimulated Response Element (ISRE) (AID 2282948); conditions: HepG2 ISRE cis-reporter (Attagene), mRNA transcription readout; actives raise or lower the signal
# Procedure, shortened: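 Multiplexed mRNA reporter readout in human liver HepG2 cells: cis-element-driven reporters transfected, compound added for 24 h, transcripts amplified, fluorescently labelled and sized by capillary electrophoresis; curve fitting bidirectional against DMSO.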
# [9] = ATG_M_32_CIS: Attagene CIS-FACTORIAL HepG2 Assay for M32 Transcription Factor (Internal Marker) (AID 2282949); conditions: HepG2 Attagene cis-factorial M32 reporter, mRNA; actives raise or lower the signal;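 note: background control marker of the multiplexed CIS panel rather than a real target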
# Procedure, shortened: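 HepG2 human liver cells transiently transfected with cis-promoter-driven multiple reporter transcription units, dosed 24 h. Reporter mRNA quantified by RT-PCR, FAM-labelled primer extension, HpaI digest and capillary electrophoresis; bidirectional fit versus DMSO baseline.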
# [10] = ATG_M_06_CIS: Attagene CIS-FACTORIAL HepG2 Assay for M06 Transcription Factor (Internal Marker) (AID 2282950); conditions: HepG2 Attagene CIS-FACTORIAL M06 internal marker reporter; actives raise or lower the signal
# Procedure, shortened: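 Steps: transfect HepG2 with multiplexed cis-element reporter constructs; dose chemical 24 h; extract RNA with DNase treatment; reverse-transcribe, PCR-amplify, 6-FAM label, HpaI digest; separate fragments by capillary electrophoresis. Activity fitted both directions versus DMSO.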
# [11] = molecular target: Hypoxia-inducible factor 1-alpha (Homo sapiens) (UniProt Q16665); assay: ATG_HIF1a_CIS: Attagene CIS-FACTORIAL HepG2 Assay for human Hypoxia Inducible Factor 1 (HIF1A) (AID 2282951); conditions: HepG2 Attagene cis-factorial HIF1a reporter transcription; actives raise or lower the signal
# Procedure, shortened: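 Endogenous-TF cis reporter readout, human HepG2 cells, 24 h incubation; mRNA detected via RT-PCR and capillary electrophoresis fluorescence; DMSO-normalised bidirectional fitting.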
# [12] = molecular target: Hepatocyte nuclear factor 6 (Homo sapiens) (UniProt Q9UBC0); assay: ATG_HNF6_CIS: Attagene CIS-FACTORIAL HepG2 Assay for human Hepatocyte Nuclear Factor 6 (HNF6) (AID 2282952); conditions: HepG2 Attagene cis-factorial HNF6 reporter transcription; actives raise or lower the signal
# Procedure, shortened: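 Endogenous factor activity read in transiently transfected HepG2 via promoter-regulated reporter transcripts. RNA harvested 24 h post-dosing, reverse-transcribed, PCR-amplified, FAM-labelled, HpaI-digested and resolved by capillary electrophoresis; fitted in both directions against DMSO.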
# [13] = molecular target: Heat shock factor protein 1 (Homo sapiens) (UniProt Q00613); assay: ATG_HSE_CIS: Attagene CIS-FACTORIAL HepG2 Assay for human Heat Shock Transcription Factor 1 (HSE) (AID 2282953); conditions: HepG2 HSE cis-reporter, Attagene RNA transcription; actives raise or lower the signal
# Procedure, shortened: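 Cells were transfected with cis-element-driven reporter constructs, dosed for 24 h, then total RNA was reverse-transcribed and reporter cDNA amplified, FAM-labelled and digested with HpaI. Fragments were resolved by capillary electrophoresis; gain or loss was fitted against DMSO.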
# [14] = ATG_MRE_CIS: Attagene CIS-FACTORIAL HepG2 Assay for human Metal Responsive Element (MRE) (AID 2282954); conditions: HepG2 MRE cis-reporter transcription, Attagene multiplex; actives raise or lower the signal
# Procedure, shortened: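 Cells were transfected with cis-promoter reporter transcription units, then dosed for 24 h. RNA was reverse-transcribed, amplified, fluorescently labelled and resolved by capillary electrophoresis, and activity was fitted in both directions relative to DMSO.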
# [15] = ATG_PBREM_CIS: Attagene CIS-FACTORIAL HepG2 Assay for human Phenobarbital-responsive Enhancer Module (PBREM) (AID 2282955); conditions: HepG2 PBREM cis-reporter, Attagene multiplexed transcription; actives raise or lower the signal
# Procedure, shortened: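 Readout: reporter mRNA, fluorescent RT-PCR fragments separated by capillary electrophoresis. System: HepG2 transiently transfected with cis-regulated reporter units. Exposure: 24 h. Analysis: bidirectional, DMSO baseline.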
# [16] = molecular target: Paired box protein Pax-6 (Homo sapiens) (UniProt P26367); assay: ATG_Pax6_CIS: Attagene CIS-FACTORIAL HepG2 Assay for human Paired Box 6 (PAX6) (AID 2282956); conditions: HepG2 CIS-FACTORIAL PAX6 reporter transcription, RNA readout; actives raise or lower the signal
# Procedure, shortened: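 Fluorescent RT-PCR products separated by capillary electrophoresis report PAX6-linked promoter mRNA in HepG2 cells 24 h post-dose. Curves fitted bidirectionally, DMSO as negative control.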
# [17] = ATG_Ets_CIS: Attagene CIS-FACTORIAL HepG2 Assay for human Erythroblast Transformation Specific (ETS) (AID 2282941); conditions: HepG2 ETS cis-reporter transcription, actives raise or lower the signal
# Procedure, shortened: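 Cis-regulated reporter mRNA induction in HepG2 (transient transfection), 24 h exposure, RT-PCR plus capillary electrophoresis detection; DMSO serves as negative control and baseline.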
# [18] = ATG_FoxO_CIS: Attagene CIS-FACTORIAL HepG2 Assay for human Forkhead box O (FoxO) (AID 2282943); conditions: HepG2 Attagene cis-reporter, FoxO element, mRNA; actives raise or lower the signal
# Procedure, shortened: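 24 h chemical exposure, HepG2 with transient cis-MRTU transfection. RNA extraction, oligo(dT) RT, reporter-specific PCR, primer-extension labelling, HpaI digestion, CE fragment analysis; bidirectional fit, DMSO baseline.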
# [19] = ATG_GLI_CIS: Attagene CIS-FACTORIAL HepG2 Assay for human Zinc Finger Protein GLI1 (AID 2282945); conditions: HepG2, Attagene cis-factorial reporter mRNA, GLI element; actives raise or lower the signal
# Procedure, shortened: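 HepG2 cells transiently transfected with cis-promoter multiplexed reporter units report endogenous transcription factor activity. After 24 h chemical exposure, reporter mRNA was quantified by RT-PCR, 6-FAM labelling, HpaI digestion and capillary electrophoresis, with bidirectional fitting against DMSO.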
# [20] = ATG_GRE_CIS: Attagene CIS-FACTORIAL HepG2 Assay for human Glucocorticoid Response Elements (GRE) (AID 2282947); conditions: HepG2 GRE cis-reporter, Attagene multiplex mRNA; actives raise or lower the signal
# Procedure, shortened: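 Cells (HepG2) bearing transfected cis-promoter reporter transcription units were treated with chemical for 24 hours. Reporter mRNA was measured via RT-PCR with capillary electrophoresis, and activity was fitted in both directions relative to DMSO.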
# Sequence of Paired box protein Pax-6 (Homo sapiens) (P26367 whole entry, looked up): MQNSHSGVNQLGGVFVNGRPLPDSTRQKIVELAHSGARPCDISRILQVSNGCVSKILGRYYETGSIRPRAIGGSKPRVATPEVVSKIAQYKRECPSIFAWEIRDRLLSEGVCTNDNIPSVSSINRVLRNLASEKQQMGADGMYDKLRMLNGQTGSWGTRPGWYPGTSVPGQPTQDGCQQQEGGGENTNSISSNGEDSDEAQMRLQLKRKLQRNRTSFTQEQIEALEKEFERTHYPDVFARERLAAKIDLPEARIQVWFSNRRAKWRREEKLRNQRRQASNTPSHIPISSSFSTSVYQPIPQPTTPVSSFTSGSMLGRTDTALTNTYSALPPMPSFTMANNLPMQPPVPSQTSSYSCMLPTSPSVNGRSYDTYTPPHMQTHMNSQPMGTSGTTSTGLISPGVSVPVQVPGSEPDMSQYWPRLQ
# Sequence of Hepatocyte nuclear factor 3-beta (Homo sapiens) (Q9Y261 whole entry, looked up, the tested form may be a part): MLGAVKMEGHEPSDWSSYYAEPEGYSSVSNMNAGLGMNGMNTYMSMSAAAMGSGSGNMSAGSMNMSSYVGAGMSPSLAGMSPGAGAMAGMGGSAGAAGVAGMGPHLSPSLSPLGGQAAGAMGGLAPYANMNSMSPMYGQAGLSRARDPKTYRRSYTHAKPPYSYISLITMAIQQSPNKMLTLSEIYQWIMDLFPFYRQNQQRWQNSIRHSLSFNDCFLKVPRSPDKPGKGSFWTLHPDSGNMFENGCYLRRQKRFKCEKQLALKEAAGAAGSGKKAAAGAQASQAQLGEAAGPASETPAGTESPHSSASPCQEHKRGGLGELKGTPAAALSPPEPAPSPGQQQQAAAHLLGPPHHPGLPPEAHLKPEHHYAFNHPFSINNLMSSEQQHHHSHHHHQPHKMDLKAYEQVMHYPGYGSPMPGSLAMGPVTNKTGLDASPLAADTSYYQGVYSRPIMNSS
# Sequence of Heat shock factor protein 1 (Homo sapiens) (Q00613 whole entry, looked up, the tested form may be a part): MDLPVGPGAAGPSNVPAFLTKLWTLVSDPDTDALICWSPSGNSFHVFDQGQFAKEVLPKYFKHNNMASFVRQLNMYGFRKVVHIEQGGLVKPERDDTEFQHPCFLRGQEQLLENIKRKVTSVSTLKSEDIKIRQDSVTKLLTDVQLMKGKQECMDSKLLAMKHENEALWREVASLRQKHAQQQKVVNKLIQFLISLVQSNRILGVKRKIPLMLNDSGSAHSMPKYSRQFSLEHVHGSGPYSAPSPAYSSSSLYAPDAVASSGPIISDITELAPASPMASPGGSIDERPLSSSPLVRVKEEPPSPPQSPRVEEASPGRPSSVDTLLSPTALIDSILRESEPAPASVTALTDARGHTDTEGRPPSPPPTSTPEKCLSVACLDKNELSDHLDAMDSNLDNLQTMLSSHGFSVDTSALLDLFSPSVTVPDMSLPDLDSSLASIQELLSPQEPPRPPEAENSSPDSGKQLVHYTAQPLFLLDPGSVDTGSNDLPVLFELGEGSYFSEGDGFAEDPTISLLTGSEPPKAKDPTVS
# Sequence of Bile acid receptor (Homo sapiens) (Q96RI1 whole entry, looked up): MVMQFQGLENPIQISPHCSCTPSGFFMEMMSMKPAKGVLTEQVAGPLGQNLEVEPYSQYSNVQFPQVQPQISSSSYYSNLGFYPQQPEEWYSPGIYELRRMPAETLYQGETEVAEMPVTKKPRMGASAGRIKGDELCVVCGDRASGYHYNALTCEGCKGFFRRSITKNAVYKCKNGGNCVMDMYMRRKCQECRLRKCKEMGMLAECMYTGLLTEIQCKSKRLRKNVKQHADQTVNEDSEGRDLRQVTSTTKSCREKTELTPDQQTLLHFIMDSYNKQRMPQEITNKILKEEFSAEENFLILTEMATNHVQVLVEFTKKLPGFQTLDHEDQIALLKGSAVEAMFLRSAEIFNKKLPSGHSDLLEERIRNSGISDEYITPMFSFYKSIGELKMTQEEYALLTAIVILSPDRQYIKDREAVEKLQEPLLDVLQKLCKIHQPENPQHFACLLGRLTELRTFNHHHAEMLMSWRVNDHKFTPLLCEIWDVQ
# Sequence of Hypoxia-inducible factor 1-alpha (Homo sapiens) (Q16665 whole entry, looked up): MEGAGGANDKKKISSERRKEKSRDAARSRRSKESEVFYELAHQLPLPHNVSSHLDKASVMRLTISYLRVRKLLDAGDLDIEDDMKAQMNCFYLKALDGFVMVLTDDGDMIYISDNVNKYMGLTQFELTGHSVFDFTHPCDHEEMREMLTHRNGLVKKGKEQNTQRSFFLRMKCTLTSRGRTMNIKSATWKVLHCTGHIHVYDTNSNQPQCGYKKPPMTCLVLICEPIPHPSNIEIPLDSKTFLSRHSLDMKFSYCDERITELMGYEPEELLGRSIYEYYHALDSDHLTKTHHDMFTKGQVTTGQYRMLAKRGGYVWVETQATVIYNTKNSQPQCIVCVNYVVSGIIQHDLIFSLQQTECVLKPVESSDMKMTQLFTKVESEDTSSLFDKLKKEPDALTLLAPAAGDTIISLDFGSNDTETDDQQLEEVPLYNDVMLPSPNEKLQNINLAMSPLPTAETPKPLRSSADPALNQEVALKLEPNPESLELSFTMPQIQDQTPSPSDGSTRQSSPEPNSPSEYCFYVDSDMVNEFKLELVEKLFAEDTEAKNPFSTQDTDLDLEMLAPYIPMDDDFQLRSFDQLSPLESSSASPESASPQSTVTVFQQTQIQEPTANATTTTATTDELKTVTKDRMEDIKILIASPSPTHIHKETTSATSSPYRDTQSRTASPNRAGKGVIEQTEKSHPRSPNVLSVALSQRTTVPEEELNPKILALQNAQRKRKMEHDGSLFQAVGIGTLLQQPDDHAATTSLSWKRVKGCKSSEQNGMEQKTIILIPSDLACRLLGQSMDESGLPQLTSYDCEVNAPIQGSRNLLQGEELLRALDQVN
# Sequence of Hepatocyte nuclear factor 6 (Homo sapiens) (Q9UBC0 whole entry, looked up): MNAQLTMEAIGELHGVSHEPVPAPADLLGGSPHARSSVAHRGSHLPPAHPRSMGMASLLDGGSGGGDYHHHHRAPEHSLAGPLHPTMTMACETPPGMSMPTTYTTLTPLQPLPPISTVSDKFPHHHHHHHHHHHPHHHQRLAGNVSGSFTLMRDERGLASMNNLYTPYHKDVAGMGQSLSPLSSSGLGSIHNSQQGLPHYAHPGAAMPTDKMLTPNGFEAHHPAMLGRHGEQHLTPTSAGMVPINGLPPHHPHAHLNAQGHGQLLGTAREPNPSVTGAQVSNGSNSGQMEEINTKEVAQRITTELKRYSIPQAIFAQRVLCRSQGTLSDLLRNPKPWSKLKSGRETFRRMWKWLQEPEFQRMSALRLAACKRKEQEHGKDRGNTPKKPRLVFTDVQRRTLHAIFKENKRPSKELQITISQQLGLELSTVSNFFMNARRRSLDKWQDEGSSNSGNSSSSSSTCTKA
smiles,measurement,setting,value
CCN(Cc1c(F)cccc1Cl)c1c([N+](=O)[O-])cc(C(F)(F)F)cc1[N+](=O)[O-],outcome,[1],inactive
same,outcome,[2],inactive
same,outcome,[3],inactive
same,AC50,[4],1.81 µM (active)
same,outcome,[5],inactive
same,outcome,[6],inactive
same,outcome,[7],inactive
same,outcome,[8],inactive
same,outcome,[9],inactive
same,outcome,[10],inactive
same,outcome,[11],inactive
same,outcome,[12],inactive
same,outcome,[13],inactive
same,outcome,[14],inactive
same,AC50,[15],7.72 µM (active)
same,AC50,[16],7.64 µM (active)
COC(=O)CSc1cc(N=c2sc(=O)n3n2CCCC3)c(F)cc1Cl,outcome,[1],inactive
same,outcome,[2],inactive
same,outcome,[3],inactive
same,outcome,[17],inactive
same,outcome,[5],inactive
same,outcome,[18],inactive
same,outcome,[6],inactive
same,outcome,[19],inactive
same,outcome,[7],inactive
same,outcome,[20],inactive
same,outcome,[8],inactive
same,outcome,[9],inactive
same,outcome,[10],inactive
same,outcome,[11],inactive
same,outcome,[12],inactive
same,outcome,[13],inactive
same,outcome,[15],inactive
same,outcome,[16],inactive
C[C@]12C[C@H](O)[C@H]3[C@@H](CCC4=CC(=O)CC[C@@]43C)[C@@H]1CC[C@@H]2C(=O)CO,outcome,[1],inactive
same,outcome,[2],inactive
same,outcome,[3],inactive
same,outcome,[5],inactive
same,outcome,[6],inactive
same,outcome,[7],inactive
same,AC50,[20],26.6 µM (active)
same,outcome,[20],inactive
same,outcome,[8],inactive
same,outcome,[9],inactive
same,outcome,[10],inactive
same,AC50,[11],55.9 µM (active)
same,outcome,[11],inactive
same,outcome,[12],inactive
same,outcome,[13],inactive
same,outcome,[15],inactive
same,outcome,[16],inactive
CCCOC(=O)NCCCN(C)C,outcome,[1],inactive
same,outcome,[2],inactive
same,outcome,[3],inactive
same,outcome,[5],inactive
same,outcome,[6],inactive
same,outcome,[8],inactive
same,outcome,[9],inactive
same,outcome,[10],inactive
same,outcome,[11],inactive
same,outcome,[12],inactive
same,outcome,[14],inactive
same,outcome,[15],inactive
same,outcome,[16],inactive
